Several values for one entry are separate records, joined by “and”; a condition that tells them apart may be missing. Equal entries are not always repeated. About 2,000 (36%) of roughly 5,500 compounds were called active. Not shown: some 18% with an inconclusive outcome. Cut-off read from the data, not from the text of the source: active = normalized growth mostly below about 0.91 (no sharp cut-off); inconclusive = no clear call, values can overlap the other calls; inactive = mostly above about 0.92. The list shows a part of the results.
Assay: chemical genetic growth profiling, strain panel (AID 1159580);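 note: tested at 20 µM; growth read once vehicle control cultures reached saturation at 30 °C; 1 = growth at the plate median or of vehicle wells; lower values mean less growth of the strain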
Details: S. cerevisiae deletion strains, growth OD

Measured: normalized growth

COc1cc2ccc(=O)oc2cc1O
inactive: locus YAL013W, strain DEP1, hits give low values 1.03 | locus YAL021C, strain ccr4, hits give low values 0.958 | locus YAL026C, strain drs2, hits give low values 0.968 | locus YAL030W, strain snc1, hits give low values 0.977 | locus YBL061C, strain skt5, hits give low values 0.965 | locus YBR009C, strain hhf1, hits give low values 1.01 | locus YBR021W, strain FUR4, hits give low values 0.985 | locus YBR023C, strain chs3, hits give low values 0.958 | locus YBR171W, strain sec66, hits give low values 0.984 | locus YBR229C, strain ROT2, hits give low values 0.946 | locus YBR231C, strain swc5, hits give low values 0.966 | locus YBR279W, strain paf1, hits give low values 0.96 | locus YCL011C, strain gbp2, hits give low values 0.946 | locus YCL016C, strain dcc1, hits give low values 0.94 | locus YCL029C, strain bik1, hits give low values 0.979 | locus YCL069W, strain vba3, hits give low values 0.98 | locus YCR088W, strain abp1, hits give low values 0.985 | locus YDL005C, strain med2, hits give low values 0.992 | locus YDL035C, strain GPR1, hits give low values 0.97 | locus YDL040C, strain nat1, hits give low values 0.973 | locus YDL074C, strain BRE1, hits give low values 1.04 | locus YDL101C, strain DUN1, hits give low values 0.999 | locus YDL185W, strain tfp1, hits give low values 0.974 | locus YDL192W, strain arf1, hits give low values 1 | locus YDR001C, strain nth1, hits give low values 0.976 | locus YDR069C, strain doa4, hits give low values 0.995 | locus YDR101C, strain arx1, hits give low values 0.987 | locus YDR137W, strain rgp1, hits give low values 1 | locus YDR150W, strain NUM1, hits give low values 1 | locus YDR159W, strain sac3, hits give low values 0.941 | locus YDR162C, strain NBP2, hits give low values 0.953 | locus YDR195W, strain ref2 0.994 | locus YDR297W, strain sur2, hits give low values 0.99 | locus YDR318W, strain mcm21, hits give low values 0.992 | locus YDR334W, strain swr1, hits give low values 0.959 | locus YDR335W, strain msn5, hits give low values 0.96 | locus YDR388W, hits give low values 1 | locus YDR392W, strain spt3, hits give low values 0.883 | locus YDR502C, strain sam2, hits give low values 0.999 | locus YEL003W, strain gim4, hits give low values 0.987 | locus YEL037C, strain rad23, hits give low values 0.974 | locus YEL061C, strain CIN8 (second series), hits give low values 0.977 | locus YEL061C, strain CIN8, hits give low values 0.987 | locus YER015W, strain faa2, hits give low values 0.967 | locus YER016W, strain bim1, hits give low values 0.949 | locus YER110C, hits give low values 1.01 | locus YER111C, strain swi4, hits give low values 0.967 | locus YER155C, strain BEM2 (second series), hits give low values 1.01 | locus YER155C, strain BEM2, hits give low values 1 | locus YER167W, strain BCK2, hits give low values 0.984 | locus YFR010W, strain ubp6, hits give low values 0.996 | locus YGL078C, strain dbp3, hits give low values 1 | locus YGL086W, strain mad1, hits give low values 0.998 | locus YGL167C, strain pmr1, hits give low values 0.978 | locus YGL173C, strain kem1, hits give low values 1.02 | locus YGL227W, strain vid30, hits give low values 0.975 | locus YGL240W, strain doc1, hits give low values 1 | locus YGL248W, strain PDE1, hits give low values 0.998 | locus YGL253W, strain hxk2, hits give low values 0.939 | locus YGR078C, strain PAC10, hits give low values 1.02 | locus YGR135W, strain pre9, hits give low values 1 | locus YGR252W, strain gcn5, hits give low values 1 | locus YHR013C, strain ard1, hits give low values 0.916 | locus YHR027C, strain rpn1, hits give low values 0.968 | locus YHR030C, strain SLT2, hits give low values 0.987 and 0.966 | locus YHR079C, strain IRE1 (second series), hits give low values 1.01 | locus YHR079C, strain IRE1, hits give low values 0.976 | locus YHR094C, strain hxt1, hits give low values 0.992 | locus YHR129C, strain ARP1, hits give low values 0.994 | locus YHR142W, strain chs7, hits give low values 0.914 | locus YHR200W, strain rpn10, hits give low values 0.991 | locus YIL066C, strain RNR3, hits give low values 0.935 | locus YIL073C, strain SPO22, hits give low values 1.01 | locus YIL125W, strain kgd1, hits give low values 1 | locus YIR030C, strain dcg1, hits give low values 0.996 | locus YJL092W, strain hpr5, hits give low values 0.968 | locus YJL095W, strain BCK1 (second series), hits give low values 0.987 | locus YJL095W, strain BCK1, hits give low values 1.02 and 1.01 | locus YJL115W, strain asf1, hits give low values 0.952 | locus YJL129C, strain trk1, hits give low values 0.929 | locus YJL134W, strain LCB3, hits give low values 0.982 | locus YJL154C, strain vps35, hits give low values 0.973 | locus YJL164C, strain tpk1, hits give low values 0.979 | locus YJL166W, strain qcr8, hits give low values 1 | locus YJL168C, strain set2, hits give low values 0.995 | locus YJL187C, strain SWE1 (second series), hits give low values 1.03 | locus YJR043C, strain POL32, hits give low values 0.954 | locus YJR066W, strain TOR1, hits give low values 0.929 | locus YKL009W, strain mrt4, hits give low values 1 | locus YKL068W, hits give low values 0.992 | locus YKL085W, strain MDH1 (second series), hits give low values 0.995 | locus YKL085W, strain MDH1, hits give low values 0.995 | locus YKL160W, strain elf1, hits give low values 0.931 | locus YKR001C, strain vps1, hits give low values 0.987 | locus YKR026C, strain gcn3, hits give low values 0.983 | locus YKR091W, strain srl3, hits give low values 0.963 | locus YLL001W, strain dnm1, hits give low values 1 | locus YLL026W, hits give low values 0.971 | locus YLL041C, strain sdh2, hits give low values 0.999 | locus YLR027C, strain aat2, hits give low values 0.989 | locus YLR039C, strain RIC1, hits give low values 0.971 | locus YLR058C, strain SHM2, hits give low values 0.988 | locus YLR102C, strain apc9, hits give low values 1 | locus YLR113W, strain HOG1, hits give low values 1.04 | locus YLR221C, strain rsa3, hits give low values 1.03 | locus YLR258W, strain gsy2, hits give low values 0.95 | locus YLR262C, strain YPT6 (second series), hits give low values 0.982 | locus YLR262C, strain YPT6, hits give low values 0.969 | locus YLR268W, strain sec22, hits give low values 1.01 | locus YLR320W, strain mms22, hits give low values 1.01 | locus YLR330W, strain CHS5, hits give low values 0.988 | locus YLR342W, strain FKS1 (second series), hits give low values 0.988 | locus YLR342W, strain FKS1, hits give low values 0.973 | locus YLR357W, strain rsc2, hits give low values 0.947 | locus YLR370C, strain arc18, hits give low values 0.964 | locus YLR371W, strain rom2, hits give low values 0.994 | locus YLR384C, strain iki3, hits give low values 0.941 | locus YLR418C, strain cdc73, hits give low values 1 | locus YML016C, strain PPZ1, hits give low values 0.986 | locus YML032C, strain rad52, hits give low values 0.986 | locus YML120C, strain ndi1, hits give low values 1 | locus YML124C, strain tub3, hits give low values 1.01 | locus YMR058W, strain fet3, hits give low values 0.971 | locus YMR078C, strain ctf18, hits give low values 1 | locus YMR125W, strain sto1, hits give low values 0.97 | locus YMR129W, hits give low values 0.976 | locus YMR205C, strain PFK2, hits give low values 1 | locus YMR223W, strain ubp8, hits give low values 0.997 | locus YMR231W, strain pep5, hits give low values 0.992 | locus YMR307W, strain GAS1, hits give low values 0.904 | locus YNL067W, strain RPL9B, hits give low values 1.06 | locus YNL071W, strain lat1, hits give low values 0.986 | locus YNL183C, strain NPR1, hits give low values 0.975 | locus YNL209W, strain ssb2, hits give low values 0.968 | locus YNL233W, strain BNI4, hits give low values 1.07 | locus YNL248C, strain rpa49, hits give low values 0.903 | locus YNL250W, strain rad50, hits give low values 1.01 | locus YNL271C, strain bni1, hits give low values 0.994 | locus YNL298W, strain CLA4, hits give low values 0.994 | locus YNL307C, strain MCK1, hits give low values 1 | locus YNL322C, strain KRE1 (second series), hits give low values 0.948 | locus YNR049C, strain mso1, hits give low values 0.955 | locus YNR052C, strain pop2, hits give low values 1.03 | locus YOL012C, strain htz1 0.802 | locus YOL147C, strain pex11, hits give low values 0.999 | locus YOR001W, strain rrp6, hits give low values 1.03 | locus YOR061W, strain CKA2, hits give low values 0.975 | locus YOR069W, strain VPS5, hits give low values 0.987 | locus YOR070C, strain gyp1, hits give low values 0.975 | locus YOR080W, strain dia2, hits give low values 0.967 | locus YOR083W, strain WHI5, hits give low values 0.896 | locus YOR106W, strain vam3, hits give low values 0.923 | locus YOR136W, strain idh2, hits give low values 0.998 | locus YOR144C, strain elg1, hits give low values 1 | locus YOR184W, strain ser1, hits give low values 0.995 | locus YOR231W, strain MKK1, hits give low values 0.976 | locus YOR265W, strain rbl2, hits give low values 0.97 | locus YOR270C, strain vph1, hits give low values 0.923 | locus YOR290C, strain snf2, hits give low values 0.929 | locus YOR316C, strain cot1, hits give low values 0.994 | locus YPL051W, strain arl3, hits give low values 0.963 | locus YPL078C, strain atp4, hits give low values 0.939 | locus YPL106C, strain sse1, hits give low values 0.899 | locus YPL240C, strain hsp82, hits give low values 0.987 | locus YPL241C, strain CIN2, hits give low values 0.997 | locus YPL256C, strain CLN2, hits give low values 1.01 | locus YPR119W, strain clb2, hits give low values 0.995 | locus YPR141C, strain kar3, hits give low values 0.989 | locus YPR163C, strain tif3, hits give low values 0.989 | locus YPR167C, strain met16, hits give low values 0.997 | strain wtn01, hits give low values 1.01

From PubChem BioAssay AID1159580 (chemical genetic matrix, 2015)
